# Measurements published in the supplement of paper PMC10849652.
# About 8,800 targets were measured; listed, in parts, are those with a hit and a random draw of the rest. About 0.5% of all pairs of compound and target were hits.
# Compound: C=CC(=O)N1CCC[C@@H](n2nc(-c3ccc(Oc4ccccc4)cc3)c3c(N)ncnc32)C1 [ibrutinib]
# Assay: log2 fold change, soluble protein after heating vs DMSO (PISA); higher = thermal stabilisation; K562 lysate, 10 uM; active = over 0.2 and 3.5 SD of the protein, either way, in both replicates (recomputed)
# In short: (§1)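 Following dounce homogenisation of K562 pellets in PBS pH 7.4 with 1 mM MgCl2, crude extract at 1 mg/mL protein was incubated for 30 min with 10 μM compound. Aliquots were then heated for 3 min over 48°C-58°C and pooled, NP-40 was added to 0.5% at 4°C, and soluble protein was recovered as the supernatant at 21,000xg for 90 min. Channel-sum-equalised TMTpro 16plex LC-MS/MS quantified this protein. Each value, from duplicates, is a log-two fold change in thermal stability relative to solvent controls.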
# UniProt Q96NW7, sequence (Q96NW7 whole entry, looked up): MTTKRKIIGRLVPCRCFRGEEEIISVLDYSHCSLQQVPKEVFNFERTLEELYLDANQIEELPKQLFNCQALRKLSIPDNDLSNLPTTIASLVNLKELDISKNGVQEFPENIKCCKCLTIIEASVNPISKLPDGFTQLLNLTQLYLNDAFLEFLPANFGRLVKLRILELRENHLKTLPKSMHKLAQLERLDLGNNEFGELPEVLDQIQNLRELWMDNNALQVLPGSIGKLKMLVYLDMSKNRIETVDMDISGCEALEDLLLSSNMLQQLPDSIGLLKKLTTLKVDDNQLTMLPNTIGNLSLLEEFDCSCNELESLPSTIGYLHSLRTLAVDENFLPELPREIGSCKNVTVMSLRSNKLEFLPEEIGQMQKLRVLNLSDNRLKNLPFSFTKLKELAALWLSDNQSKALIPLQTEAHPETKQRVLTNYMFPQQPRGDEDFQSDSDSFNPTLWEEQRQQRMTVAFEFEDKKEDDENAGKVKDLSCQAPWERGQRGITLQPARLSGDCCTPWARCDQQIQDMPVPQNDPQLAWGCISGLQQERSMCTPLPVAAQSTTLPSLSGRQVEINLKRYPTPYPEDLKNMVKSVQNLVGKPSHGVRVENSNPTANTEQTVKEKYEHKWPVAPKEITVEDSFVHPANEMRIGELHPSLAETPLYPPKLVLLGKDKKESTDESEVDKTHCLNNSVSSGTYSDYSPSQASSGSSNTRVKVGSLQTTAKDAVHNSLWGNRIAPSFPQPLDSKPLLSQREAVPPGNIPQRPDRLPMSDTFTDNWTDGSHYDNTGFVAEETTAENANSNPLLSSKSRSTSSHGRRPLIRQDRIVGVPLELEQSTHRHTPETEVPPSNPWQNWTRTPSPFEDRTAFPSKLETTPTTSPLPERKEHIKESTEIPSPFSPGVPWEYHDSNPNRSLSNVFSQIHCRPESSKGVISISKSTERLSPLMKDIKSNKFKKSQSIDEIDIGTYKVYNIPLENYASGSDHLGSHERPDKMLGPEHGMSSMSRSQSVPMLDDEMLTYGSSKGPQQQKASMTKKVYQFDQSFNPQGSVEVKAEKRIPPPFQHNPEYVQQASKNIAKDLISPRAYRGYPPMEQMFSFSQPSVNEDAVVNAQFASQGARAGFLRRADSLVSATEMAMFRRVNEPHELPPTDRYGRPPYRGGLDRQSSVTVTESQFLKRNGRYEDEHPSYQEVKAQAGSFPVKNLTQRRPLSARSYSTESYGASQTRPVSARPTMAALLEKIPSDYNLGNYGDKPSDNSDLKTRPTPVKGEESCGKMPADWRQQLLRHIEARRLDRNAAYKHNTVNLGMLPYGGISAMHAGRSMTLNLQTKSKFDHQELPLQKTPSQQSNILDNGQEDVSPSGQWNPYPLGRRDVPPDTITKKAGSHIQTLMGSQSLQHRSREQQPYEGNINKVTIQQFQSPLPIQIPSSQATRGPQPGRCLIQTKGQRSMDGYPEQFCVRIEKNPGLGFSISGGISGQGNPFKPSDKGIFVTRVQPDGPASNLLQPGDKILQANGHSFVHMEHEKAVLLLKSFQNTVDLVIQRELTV
# UniProt P01116, sequence (P01116 whole entry, looked up): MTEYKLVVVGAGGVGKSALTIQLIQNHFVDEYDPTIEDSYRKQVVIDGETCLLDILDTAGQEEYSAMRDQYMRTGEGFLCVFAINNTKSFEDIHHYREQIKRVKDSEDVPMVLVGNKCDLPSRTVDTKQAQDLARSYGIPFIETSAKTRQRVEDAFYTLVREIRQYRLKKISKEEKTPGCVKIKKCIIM
# UniProt O60337, sequence (O60337 whole entry, looked up): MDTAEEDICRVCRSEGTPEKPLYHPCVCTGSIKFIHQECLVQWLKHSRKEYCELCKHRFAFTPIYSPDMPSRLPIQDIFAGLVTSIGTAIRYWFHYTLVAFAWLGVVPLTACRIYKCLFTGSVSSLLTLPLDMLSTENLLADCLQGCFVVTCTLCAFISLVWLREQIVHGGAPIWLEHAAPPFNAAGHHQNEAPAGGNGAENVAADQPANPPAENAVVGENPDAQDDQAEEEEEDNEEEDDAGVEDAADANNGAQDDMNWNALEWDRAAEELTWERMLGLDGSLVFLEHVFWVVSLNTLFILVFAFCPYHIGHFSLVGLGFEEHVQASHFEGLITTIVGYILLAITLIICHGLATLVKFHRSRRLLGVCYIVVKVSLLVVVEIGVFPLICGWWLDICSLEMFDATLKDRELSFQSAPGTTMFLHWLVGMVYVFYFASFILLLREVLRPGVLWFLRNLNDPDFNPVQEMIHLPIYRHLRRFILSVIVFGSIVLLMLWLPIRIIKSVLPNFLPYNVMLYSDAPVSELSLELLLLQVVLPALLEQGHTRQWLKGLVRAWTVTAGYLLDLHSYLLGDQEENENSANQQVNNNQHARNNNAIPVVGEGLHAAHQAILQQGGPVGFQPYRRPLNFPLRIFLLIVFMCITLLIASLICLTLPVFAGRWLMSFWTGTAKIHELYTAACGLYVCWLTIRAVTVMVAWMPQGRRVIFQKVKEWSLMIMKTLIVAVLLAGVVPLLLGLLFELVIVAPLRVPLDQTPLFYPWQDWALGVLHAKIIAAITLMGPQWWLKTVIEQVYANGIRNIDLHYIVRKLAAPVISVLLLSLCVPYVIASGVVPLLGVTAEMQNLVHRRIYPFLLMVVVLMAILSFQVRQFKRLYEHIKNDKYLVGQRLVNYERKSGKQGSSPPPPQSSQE
# UniProt Q6ZRQ5, sequence (Q6ZRQ5 whole entry, looked up): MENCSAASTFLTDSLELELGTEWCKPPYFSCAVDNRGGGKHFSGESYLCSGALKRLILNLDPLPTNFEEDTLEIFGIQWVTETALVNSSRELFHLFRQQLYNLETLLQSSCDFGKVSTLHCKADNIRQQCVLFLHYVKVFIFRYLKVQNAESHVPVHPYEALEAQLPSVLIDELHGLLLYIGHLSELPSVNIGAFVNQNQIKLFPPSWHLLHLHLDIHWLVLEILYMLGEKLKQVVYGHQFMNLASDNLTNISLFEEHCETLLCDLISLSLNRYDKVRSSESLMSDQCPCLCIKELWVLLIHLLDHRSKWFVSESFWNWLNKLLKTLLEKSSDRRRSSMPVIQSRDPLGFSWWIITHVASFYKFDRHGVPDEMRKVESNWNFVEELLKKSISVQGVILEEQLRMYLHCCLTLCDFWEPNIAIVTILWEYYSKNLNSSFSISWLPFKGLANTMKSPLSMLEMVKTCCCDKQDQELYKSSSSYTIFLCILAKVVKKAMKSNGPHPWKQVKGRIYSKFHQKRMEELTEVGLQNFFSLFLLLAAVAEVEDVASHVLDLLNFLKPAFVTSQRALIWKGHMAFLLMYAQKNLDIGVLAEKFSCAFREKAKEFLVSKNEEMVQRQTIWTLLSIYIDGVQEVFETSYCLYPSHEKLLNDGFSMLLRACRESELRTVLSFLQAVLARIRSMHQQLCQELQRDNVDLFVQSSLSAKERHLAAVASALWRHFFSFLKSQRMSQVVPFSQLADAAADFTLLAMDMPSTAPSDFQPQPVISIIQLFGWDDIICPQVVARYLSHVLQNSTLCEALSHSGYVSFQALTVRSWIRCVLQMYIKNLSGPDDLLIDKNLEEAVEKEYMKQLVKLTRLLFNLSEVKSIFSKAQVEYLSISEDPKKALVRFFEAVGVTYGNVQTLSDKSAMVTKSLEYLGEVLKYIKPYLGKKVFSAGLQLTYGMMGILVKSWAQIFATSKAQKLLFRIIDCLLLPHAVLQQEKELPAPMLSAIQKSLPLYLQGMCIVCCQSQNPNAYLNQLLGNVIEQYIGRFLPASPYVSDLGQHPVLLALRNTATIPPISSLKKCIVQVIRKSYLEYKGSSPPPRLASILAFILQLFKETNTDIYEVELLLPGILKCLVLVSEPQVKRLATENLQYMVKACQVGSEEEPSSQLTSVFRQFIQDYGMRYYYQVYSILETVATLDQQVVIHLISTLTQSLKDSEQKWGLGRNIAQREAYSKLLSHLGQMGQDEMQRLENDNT
# UniProt Q16553, sequence (Q16553 whole entry, looked up): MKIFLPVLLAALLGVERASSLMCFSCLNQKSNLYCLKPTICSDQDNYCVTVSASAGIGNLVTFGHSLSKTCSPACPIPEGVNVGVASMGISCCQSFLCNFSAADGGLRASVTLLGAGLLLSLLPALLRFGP
# UniProt Q9H204, sequence (Q9H204 whole entry, looked up): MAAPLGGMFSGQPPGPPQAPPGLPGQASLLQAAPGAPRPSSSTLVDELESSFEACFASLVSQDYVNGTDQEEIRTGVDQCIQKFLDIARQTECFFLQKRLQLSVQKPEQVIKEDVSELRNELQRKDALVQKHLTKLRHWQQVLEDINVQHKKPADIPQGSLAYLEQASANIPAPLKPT
# UniProt Q86Y91, sequence (Q86Y91 whole entry, looked up): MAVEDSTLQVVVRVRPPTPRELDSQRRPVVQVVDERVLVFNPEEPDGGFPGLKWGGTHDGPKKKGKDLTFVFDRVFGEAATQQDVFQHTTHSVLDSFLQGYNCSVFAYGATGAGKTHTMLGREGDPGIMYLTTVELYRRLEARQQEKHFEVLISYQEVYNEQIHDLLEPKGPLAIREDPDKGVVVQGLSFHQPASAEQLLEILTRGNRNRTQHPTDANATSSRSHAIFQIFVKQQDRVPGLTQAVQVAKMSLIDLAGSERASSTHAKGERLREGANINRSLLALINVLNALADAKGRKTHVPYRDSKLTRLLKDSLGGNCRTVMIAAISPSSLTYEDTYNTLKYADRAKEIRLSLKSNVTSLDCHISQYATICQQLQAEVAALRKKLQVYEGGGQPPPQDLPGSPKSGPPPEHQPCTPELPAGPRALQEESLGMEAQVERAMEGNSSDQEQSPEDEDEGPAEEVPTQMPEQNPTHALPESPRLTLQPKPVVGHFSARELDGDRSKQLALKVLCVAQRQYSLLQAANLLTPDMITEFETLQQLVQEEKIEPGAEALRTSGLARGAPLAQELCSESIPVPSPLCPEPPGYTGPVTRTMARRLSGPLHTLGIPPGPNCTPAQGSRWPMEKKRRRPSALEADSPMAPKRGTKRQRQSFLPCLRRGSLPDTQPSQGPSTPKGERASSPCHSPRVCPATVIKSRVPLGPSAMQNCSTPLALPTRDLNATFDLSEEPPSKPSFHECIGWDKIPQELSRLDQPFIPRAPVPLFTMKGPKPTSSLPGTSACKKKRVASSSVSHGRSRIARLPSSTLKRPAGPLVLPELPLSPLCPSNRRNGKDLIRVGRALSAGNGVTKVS
row,Target,log2 fold change
1,KLC1 isoform 10 (UniProt Q07866),0.235 (inactive)
2,KIF26A (UniProt Q9ULI4),-0.022 (inactive)
3,KRI1 (UniProt Q8N9T8),-0.023 (inactive)
4,MEGF8 (UniProt Q7Z7M0),0 (inactive)
5,MDM2 isoform 11 (UniProt Q00987),-0.071 (inactive)
6,MMS22L (UniProt Q6ZRQ5),-0.025 (inactive)
7,LY6E (UniProt Q16553),-0.032 (inactive)
8,MBTPS1 (UniProt Q14703),-0.243 (inactive)
9,MARF1 (UniProt Q9Y4F3),0.027 (inactive)
10,MOCS3 (UniProt O95396),0.045 (inactive)
11,LRRC7 (UniProt Q96NW7),-0.081 (inactive)
12,MARCHF6 (UniProt O60337),-0.395 (active)
13,KIFC3 isoform 6 (UniProt Q9BVG8),0 (inactive)
14,KIF21A (UniProt H0YI78),-0.187 (inactive)
15,MAPK12 (UniProt P53778),0.049 (inactive)
16,MPP5 (UniProt Q8N3R9),0 (inactive)

# Compound: CC(=O)c1cnc2ccc(-c3cc(Cl)c(O)c(Cl)c3)nc2c1N[C@H]1CC[C@H](CN(C)C)CC1
# Assay: as above
# In short: as §1
row,Target,log2 fold change
1,LRIF1 (UniProt Q5T3J3),-0.088 (inactive)
2,KRAS (UniProt P01116),0.006 (inactive)
3,MMS22L (UniProt Q6ZRQ5),0.049 (inactive)
4,LY6E (UniProt Q16553),0.028 (inactive)
5,MAPK7 (UniProt Q13164),0.388 (active)
6,LRP1 (UniProt Q07954),-0.017 (inactive)
7,MDM1 (UniProt Q8TC05),-0.006 (inactive)
8,KIF3C (UniProt O14782),-0.041 (inactive)
9,MED28 (UniProt Q9H204),-0.067 (inactive)
10,KRAS isoform 2 (UniProt P01116),0.05 (inactive)
11,LGALS3BP (UniProt Q08380),0.061 (inactive)
12,KIF18B (UniProt Q86Y91),-0.157 (inactive)
13,MPDZ (UniProt O75970),0.264 (inactive)
14,LRRC7 (UniProt Q96NW7),0.026 (inactive)
15,MRPL22 (UniProt Q9NWU5),0.001 (inactive)
16,MARCHF6 (UniProt O60337),-0.021 (inactive)
17,KIF21A (UniProt H0YI78),-0.073 (inactive)
18,LRRIQ1 (UniProt Q96JM4),-0.036 (inactive)
